From PubChem
Sampled rows, rich in hits. Any-hit rate of the full collection: about 4.8%.
DAX1 inh-1: DAX1 (NR0B1) inhibition, primary screen | inhibition, % at 6.8 µM | 370,000 compounds, 1.1% hits | HEK293T StAR-luciferase reporter, SF-1/DAX-1 repression relief | AID 652010;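 active = inhibition above the mean over all tested compounds plus 3 SD, cut at about 3.6% in these data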;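 also: 0% = DAX-1 cells with DMSO and 100% = cells lacking DAX-1 with DMSO; higher inhibition means more luminescence from relief of DAX-1 repression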
ssDAF12 agonist: S. stercoralis DAF-12 activation, primary screen | HEK293 ssDAF-12/GRIP1 lit1-tk-luc reporter, luminescence; % of 3 µM dafachronic acid response | activation, % at 6.8 µM | 370,000 compounds, 1% hits | AID 652126;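 active = activation above the mean over all tested compounds plus 3 SD, cut at about 0.9% in these data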;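 also: 0% = DMSO-only wells and 100% = 3 µM delta7-dafachronic acid wells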
hgDAF12 agonist: hgDAF-12 agonism, primary luciferase screen; HEK293 GAL4-hgDAF12 UAS-luciferase reporter, agonist luminescence; normalized to butyrate control; activation, % at 6.8 µM; 370,000 compounds, 1.8% hits;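 active = activation above a cutoff set at the mean of all screened compounds plus 3 SD, cut at about 10% in these data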;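 also: 0% = DMSO wells and 100% = sodium butyrate wells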
hcDAF12 agonist: activates DAF-12 receptor from parasite H. contortus; HEK293 hcDAF-12 lit1-tk-luc reporter, luminescence; 0% DMSO, 100% Δ7-dafachronic acid; activation, % at 6.8 µM; 370,000 compounds, 1.4% hits; AID 652067;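 active = activation above the mean of all tested compounds plus 3 SD, cut at about 5.5% in these data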;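 also: 100% = response to 3 µM Δ7-dafachronic acid high control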
NR1D1 modulator: modulators of human Rev-erb alpha DNA binding. Rev-erbα–FITC-DNA binding, fluorescence polarization, 90 min. activity, % at 10 µM. 370,000 compounds, 0.79% hits;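 active = activity above about 14%, limit read from the data; passing the limit was not always enough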;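 also: 0% = DMSO wells with 35 nM protein and 100% = DMSO wells with 750 nM protein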
DAX1 inh-2: inhibitors of human orphan nuclear receptor DAX1 (NR0B1) | P51843 | HEK293 Gal4-DAX1 luciferase reporter, luminescence | inhibition, % at 6.75 µM | 340,000 compounds, 0.99% hits;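 active = inhibition above the mean over all tested compounds plus 3 SD, cut at about 4.2% in these data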;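 also: 0% = DAX1-transfected cells with DMSO and 100% = empty-vector control cells with DMSO; inhibition shows as a rise in luminescence from relieved DAX1 repression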
Target sequence (P51843 207-470 limits assumed): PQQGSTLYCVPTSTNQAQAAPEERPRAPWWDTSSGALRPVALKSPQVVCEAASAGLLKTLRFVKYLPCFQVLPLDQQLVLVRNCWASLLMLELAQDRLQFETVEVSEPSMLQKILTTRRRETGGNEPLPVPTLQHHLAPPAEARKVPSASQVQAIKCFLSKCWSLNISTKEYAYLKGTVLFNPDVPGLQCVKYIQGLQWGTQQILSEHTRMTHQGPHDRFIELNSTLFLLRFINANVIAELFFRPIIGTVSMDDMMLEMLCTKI
The depositor's hits bear a star; / = not tested or not shown.

SMILES	DAX1 inh-1	ssDAF12 agonist	hgDAF12 agonist	hcDAF12 agonist	NR1D1 modulator	DAX1 inh-2
C=CC[C@@]1(c2ccc(Br)cc2OC)Oc2ccccc2-c2nccnc21	-1	-2	0	-2	-5	/
Cc1cc(NC(=O)c2cc3ccccc3o2)ccc1NC(=O)c1ccccc1	-1	-2	2	-2	4	2
CCCCNC(=O)C[C@H]1C[C@@]2(C(=O)OC)C(=C[C@H](COCc3ccccc3)O[C@@H]2C)N(Cc2ccccc2)C1=O	-1	-2	0	-2	1	/
CN(C)c1ccc(/C=C/C(=O)c2ccccc2O)cc1	2	0	11*	1	2	5.8*
CNc1nc(CC(C)=O)ns1	0	-1	-1	0	0	0
CC(=O)Nc1cccc(NC(=O)C(=O)c2cn(CC(=O)N3CCCC3)c3ccccc23)c1	2	1.2*	5	6.0*	0	0
CCCN1C(=O)C(=O)N(CC(=O)c2cc(C)n(C3CC3)c2C)C1=O	3.8*	-1	10	3	2	2
CCN(C[C@H]1[C@@H](c2ccc(C3=CCCC3)cc2)[C@H](CO)N1Cc1ccccn1)S(=O)(=O)c1ccccc1[N+](=O)[O-]	-2	-1	-2	0	4	/
O=C1c2ccccc2NC(c2ccc3c(c2)OCO3)N1O (stereo not given)	1	0	9	4	2	2
COc1ccc(C(=O)CN2C(=O)COc3ccccc32)cc1	0	-1	1	-1	-1	2
Cc1ccc(C(=O)Nc2cc([N+](=O)[O-])ccc2F)s1	0	-1	0	-1	2	5.8*
S=C(Nc1ccc(-c2nc3ccccc3[nH]2)cc1)Nc1cccnc1	2	0	11*	2	4	1
CCOC(=O)CN1C(=O)/C(=C/c2ccccc2Br)Oc2ccccc21	1	-1	-2	5.6*	-4	1
Cc1cccc(N2Cc3ccc(Br)cc3C2)c1	1	0	6	6.5*	-1	4
CCCCNc1c(-c2ccc(OC)c(SC(C)CC)c2)nc2cc(C)ccn12 (stereo not given)	-1	-1	1	-3	-6	-1
COc1ccc(OCc2nnc(SCC(=O)NCC3CCCO3)n2N)cc1 (stereo not given)	0	-1	1	0	-3	2
O=c1[nH]c(/C=C/c2ccccc2[N+](=O)[O-])nc2ccccc12	0	-1	1	3	-29	0
CCN(CC)c1ccc2cc(-c3nc4ccccc4[nH]3)c(=O)oc2c1	/	/	/	/	/	-2
CC(=O)Nc1ccc(C=NNc2ccc([N+](=O)[O-])cc2S(=O)(=O)Nc2ccccc2C(=O)O)cc1	3.9*	-1	-2	-1	0	1
O=C(Nc1ccc(Cl)cc1F)C1CC1c1ccccc1 (stereo not given)	0	-1	3	-1	8	-1
C/C(=N\N1CCN(Cc2ccc(Cl)cc2)CC1)c1ccc(F)cc1	-1	-1	-2	4	0	4.5*
O=C(Nc1ccc(NC(=O)c2ccccc2F)cc1)c1cccs1	4.2*	0	8	1	-4	0
COc1ccc(CN2CCN(S(=O)(=O)c3ccccc3)CC2)cc1Br	0	1.4*	-2	-3	-2	0
C=CCn1nc2ccccc2c1OCCO	0	0	5	6.0*	-2	3
Cc1cc2ccccc2n1CCNC(=O)C1CC1	-1	0	-2	4	-1	1
CC(=O)N[C@@H]1C[C@@H]2O[C@H](CO)CC[C@@H]2O[C@@H]1CCc1ccc(C#CC2(O)CCCC2)cc1	0	-2	3	-1	-1	/
O=C(Cc1ccccc1)NCCCc1ccccc1	0	0	2	4	1	1
O=C(N/N=C1/CCc2ccccc21)C1CC1	0	-1	0	3	-4	0
O=c1c2ccccc2nc2ccc(NCc3ccco3)nn12	3	0	9	3	-30	5.2*
